The first experiment addresses Insulin receptor (Homo sapiens) (UniProt P06213). As to conditions: at 1 µM.
Chain of Insulin receptor (Homo sapiens) (P06213 28-758 limits assumed): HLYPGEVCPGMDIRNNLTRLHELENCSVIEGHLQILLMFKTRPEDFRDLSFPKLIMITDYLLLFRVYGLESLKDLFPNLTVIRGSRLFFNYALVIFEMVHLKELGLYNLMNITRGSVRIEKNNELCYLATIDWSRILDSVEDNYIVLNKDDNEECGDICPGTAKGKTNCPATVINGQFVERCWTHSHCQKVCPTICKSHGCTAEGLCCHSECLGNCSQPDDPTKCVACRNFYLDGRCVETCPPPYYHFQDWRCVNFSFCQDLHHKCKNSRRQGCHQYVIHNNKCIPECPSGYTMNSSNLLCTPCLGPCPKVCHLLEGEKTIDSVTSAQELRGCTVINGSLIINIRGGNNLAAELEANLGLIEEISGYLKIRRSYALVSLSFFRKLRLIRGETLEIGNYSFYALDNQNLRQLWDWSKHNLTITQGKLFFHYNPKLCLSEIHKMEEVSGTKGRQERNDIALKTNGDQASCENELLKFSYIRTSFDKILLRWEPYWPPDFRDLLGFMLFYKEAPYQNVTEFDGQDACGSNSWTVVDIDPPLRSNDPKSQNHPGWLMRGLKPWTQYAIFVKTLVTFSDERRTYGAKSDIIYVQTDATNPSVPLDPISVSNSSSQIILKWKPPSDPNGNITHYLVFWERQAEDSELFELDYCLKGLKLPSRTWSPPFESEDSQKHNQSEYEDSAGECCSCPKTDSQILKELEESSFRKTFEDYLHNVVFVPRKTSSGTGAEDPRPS
Chain of Insulin receptor (Homo sapiens) (P06213 763-1382 limits assumed): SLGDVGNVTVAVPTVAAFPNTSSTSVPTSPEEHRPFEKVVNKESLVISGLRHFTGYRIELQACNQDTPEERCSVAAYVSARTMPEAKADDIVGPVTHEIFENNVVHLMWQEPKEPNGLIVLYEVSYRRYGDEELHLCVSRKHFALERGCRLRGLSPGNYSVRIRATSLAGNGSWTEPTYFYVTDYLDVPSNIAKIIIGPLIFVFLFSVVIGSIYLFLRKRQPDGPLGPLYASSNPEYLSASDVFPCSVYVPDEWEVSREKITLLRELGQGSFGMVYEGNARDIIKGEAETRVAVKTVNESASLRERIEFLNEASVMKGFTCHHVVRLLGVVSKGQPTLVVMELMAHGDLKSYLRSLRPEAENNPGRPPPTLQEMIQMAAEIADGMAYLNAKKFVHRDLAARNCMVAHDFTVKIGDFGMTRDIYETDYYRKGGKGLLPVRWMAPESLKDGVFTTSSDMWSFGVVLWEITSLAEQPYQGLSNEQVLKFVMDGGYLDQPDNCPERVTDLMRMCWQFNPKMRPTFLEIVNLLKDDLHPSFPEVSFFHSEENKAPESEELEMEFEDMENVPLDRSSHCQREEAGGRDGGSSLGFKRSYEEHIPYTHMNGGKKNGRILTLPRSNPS
`COc1cc2ncn(-c3cc(OCc4cccs4)c(C(N)=O)s3)c2cc1OC`: the inhibition was determined as 2.03%.
The same measure, in the same setting: in the case of `COc1cc(C)c(N(C)C(=O)CN(C)C)cc1Nc1nc(Nc2cccc(F)c2C(N)=O)c2cc[nH]c2n1` it was 107%.
Take `CN(C)CCCNc1nccc(-c2c(-c3ccc(F)cc3)nn3cc(C(F)(F)F)ccc23)n1`: the inhibition is -0.49%.
For `COc1cccc(/C=N/Nc2ncnc3c2cnn3-c2cccc(OC)c2)c1`, the inhibition is 3.35%.
`CCC(=O)Nc1ccc(C)c(-c2ccc(C(=O)NCC3CC3)cc2)c1`: the inhibition came out at 5.36%.
Regarding `CCS(=O)(=O)c1ccc(OC)c(Nc2ncc(-c3cccc(-c4ccccc4F)c3)o2)c1`, the inhibition amounted to 1.9%.
Take `C#Cc1cccc(Nc2ncnc3ccc(OCCCCNCCS(C)(=O)=O)cc23)c1`: the inhibition turned out to be 4.34%.
Turning to `CS(=O)(=O)CCNCc1ccc(-c2ccc3ncnc(Nc4ccc(OCc5ccccc5)c(Br)c4)c3c2)o1`, the inhibition came to 1.17%.
Consider `COc1cc2ncn(-c3cc(OCCc4ccccc4)c(C(N)=O)s3)c2cc1OC`, for which the inhibition was 0.56%.
With `NS(=O)(=O)c1ccc(N/N=C2\C(=O)Nc3ccc(-c4cnco4)cc32)cc1`, the inhibition is 7.36%.
Same read-out and setting: in the case of `Cc1ccc(C(=O)NC2CCC2)cc1-c1ccc(C(=O)NCC2CC2)cc1` it was 5.62%.
`COc1ccc2cc(-c3c(-c4ccncc4)nc(-c4ccc([S+](C)[O-])cc4C)n3C)ccc2c1` (configuration not stated): the inhibition was 2.57%.
Turning to `COc1cc(N2CCN(C(C)C)CC2)ccc1Nc1nc(Nc2ccc(F)cc2C(=O)NC[C@@H](O)CO)c2cc[nH]c2n1`, the inhibition is 116%.
On the same count and under the same terms, under `COc1ccc2ncn(-c3cc(O[C@H](C)c4ccccc4Cl)c(C(N)=O)s3)c2c1` stands 3.79%; under `Fc1ccc(-c2nc3n(c2-c2ccncc2)CCS3)cc1`, 5.39%; under `Fc1ccc(-c2c(-c3ccncc3)nc3n2CCS3)cc1`, 6.13%.
On to `NCc1ccc(-n2c(-c3nonc3N)nc3cnccc32)cc1`, for which the inhibition stood at 8.17%.
Still for that read-out and setting: under `CCS(=O)(=O)c1ccc(OC)c(Nc2ncc(-c3ccccc3Cl)o2)c1` stands 3.26%; under `Fc1ccc(-c2ncn(C3CCNCC3)c2-c2ccnc(Oc3ccc(F)c(F)c3)n2)cc1`, 0.24%.
On to `Fc1ccc(-c2ncn(C3CCNCC3)c2-c2ccnc(Oc3ccc(Oc4ccccc4)cc3)n2)cc1`, for which the inhibition was found to be 3.44%.
Regarding `C[C@@H](Oc1cc(-n2cnc3ccc(OC4CCN(C)CC4)cc32)sc1C(N)=O)c1ccccc1Cl`, the inhibition is -1.99%.
As for `c1ccc(-c2n[nH]cc2-c2ccnc(-c3ccc(OCCN4CCOCC4)cc3)c2)nc1`, the inhibition was -1.85%.
For `c1ccc(Oc2ccc(Nc3ncc(-c4ccccc4)o3)cc2)cc1`, the inhibition worked out at 2.94%.
For the compound `COc1cccc(-n2cnc3c(N/N=C/c4ccncc4)ncnc32)c1`, the inhibition is -4.12%.
For the compound `C[C@@H](Oc1cc(-n2cnc3ccc(OCC4CCN(C)CC4)cc32)sc1C(N)=O)c1ccccc1Cl`, the inhibition stood at 8.87%.
As for `CCN(CC)Cc1ccc(Nc2nccc(-c3cnn4ncccc34)n2)cc1`, the inhibition worked out at 73.2%.
In the case of `Cc1nnc(-c2ccc(C)c(-c3ccc(C(=O)NCc4ccc(Cl)cc4)cc3)c2)o1`, the inhibition is 6.19%.
`O=C(Nc1n[nH]c2cc(-c3ccccc3)ccc12)C1CC1`: the inhibition was found to be 5.84%.
With `COc1cc(Nc2ncc3c(C)nc(-c4cccc(Oc5ccccc5)c4)n3n2)cc(OC)c1OC`, the inhibition was 8.16%.
The same measure, in the same setting: in the case of `Clc1ccc(CNc2nccc(-c3cnn4ncccc34)n2)cc1` it was 1.97%.
As for `CN(C)c1ccc2c(c1)/C(=C/Nc1ccc(S(N)(=O)=O)cc1)C(=O)N2`, the inhibition was found to be 6.31%.
As to `CNC(=O)c1cncc(/C=C/c2c(C)cccc2C)c1`, the inhibition stood at 4.95%.
In the case of `COc1cc(Nc2ncc3c(C)nc(-c4cccc(C(F)(F)F)c4)n3n2)cc(OC)c1OC`, the inhibition came to 8.95%.

The target of the next experiment is Insulin receptor-related protein (Homo sapiens) (UniProt P14616). As to conditions: at 0.1 µM.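 Note: mean percent inhibition of IRR, reported within the GSK PKIS screening panel.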
Chain of Insulin receptor-related protein (Homo sapiens) (P14616 27-742 limits assumed): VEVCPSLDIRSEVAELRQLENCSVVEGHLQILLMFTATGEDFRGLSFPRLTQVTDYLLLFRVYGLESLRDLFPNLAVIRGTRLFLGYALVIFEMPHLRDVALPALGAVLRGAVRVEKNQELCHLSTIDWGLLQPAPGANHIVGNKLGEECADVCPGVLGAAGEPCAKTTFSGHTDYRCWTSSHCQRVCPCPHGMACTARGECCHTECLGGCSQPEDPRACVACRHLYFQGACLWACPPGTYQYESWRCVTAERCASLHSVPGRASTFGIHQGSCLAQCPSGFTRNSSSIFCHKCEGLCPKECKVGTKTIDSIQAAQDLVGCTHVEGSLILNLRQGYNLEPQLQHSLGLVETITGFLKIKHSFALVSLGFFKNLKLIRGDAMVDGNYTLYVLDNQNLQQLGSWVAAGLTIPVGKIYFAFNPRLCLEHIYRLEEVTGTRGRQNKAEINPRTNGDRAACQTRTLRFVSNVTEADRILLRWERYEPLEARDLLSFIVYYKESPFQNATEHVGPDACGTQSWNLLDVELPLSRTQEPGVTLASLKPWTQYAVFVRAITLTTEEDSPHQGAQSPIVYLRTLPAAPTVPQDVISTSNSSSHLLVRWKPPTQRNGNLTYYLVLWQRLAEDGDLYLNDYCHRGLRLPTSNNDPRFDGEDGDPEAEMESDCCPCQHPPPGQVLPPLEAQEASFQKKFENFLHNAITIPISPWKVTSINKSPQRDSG
Chain of Insulin receptor-related protein (Homo sapiens) (P14616 747-1297 limits assumed): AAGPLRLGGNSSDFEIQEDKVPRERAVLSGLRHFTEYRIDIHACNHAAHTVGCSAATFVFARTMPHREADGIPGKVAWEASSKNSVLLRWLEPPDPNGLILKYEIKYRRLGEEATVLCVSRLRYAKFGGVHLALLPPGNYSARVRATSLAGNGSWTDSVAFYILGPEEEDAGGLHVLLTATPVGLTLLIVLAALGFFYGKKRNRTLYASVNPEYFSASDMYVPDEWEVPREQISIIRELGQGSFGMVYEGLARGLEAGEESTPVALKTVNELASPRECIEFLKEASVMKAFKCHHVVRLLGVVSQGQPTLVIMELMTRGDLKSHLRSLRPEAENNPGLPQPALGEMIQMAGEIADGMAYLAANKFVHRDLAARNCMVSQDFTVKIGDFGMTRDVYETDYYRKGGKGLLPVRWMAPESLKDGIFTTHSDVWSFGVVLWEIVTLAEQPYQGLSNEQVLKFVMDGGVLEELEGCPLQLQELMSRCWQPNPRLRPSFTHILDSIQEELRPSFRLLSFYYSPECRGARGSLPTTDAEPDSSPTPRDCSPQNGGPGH
For `COc1cc2ncn(-c3cc(OCc4cccs4)c(C(N)=O)s3)c2cc1OC`, the inhibition was found to be 0.43%.
Same read-out and setting: under `COc1cc(C)c(N(C)C(=O)CN(C)C)cc1Nc1nc(Nc2cccc(F)c2C(N)=O)c2cc[nH]c2n1` stands 5.09%.
For the compound `CN(C)CCCNc1nccc(-c2c(-c3ccc(F)cc3)nn3cc(C(F)(F)F)ccc23)n1`, the inhibition came out at 2.55%.
On to `COc1cccc(/C=N/Nc2ncnc3c2cnn3-c2cccc(OC)c2)c1`, for which the inhibition stood at 1.18%.
Still for that read-out and setting: under `CCC(=O)Nc1ccc(C)c(-c2ccc(C(=O)NCC3CC3)cc2)c1` stands 0%.
For the compound `CCS(=O)(=O)c1ccc(OC)c(Nc2ncc(-c3cccc(-c4ccccc4F)c3)o2)c1`, the inhibition is -1.45%.
As for `C#Cc1cccc(Nc2ncnc3ccc(OCCCCNCCS(C)(=O)=O)cc23)c1`, the inhibition is 2.65%.
Take `CS(=O)(=O)CCNCc1ccc(-c2ccc3ncnc(Nc4ccc(OCc5ccccc5)c(Br)c4)c3c2)o1`: the inhibition was determined as 2.56%.
For the compound `COc1cc2ncn(-c3cc(OCCc4ccccc4)c(C(N)=O)s3)c2cc1OC`, the inhibition was 2.17%.
As to `NS(=O)(=O)c1ccc(N/N=C2\C(=O)Nc3ccc(-c4cnco4)cc32)cc1`, the inhibition was -1.08%.
Still for that read-out and setting: under `Cc1ccc(C(=O)NC2CCC2)cc1-c1ccc(C(=O)NCC2CC2)cc1` stands 0.92%.
As for `COc1ccc2cc(-c3c(-c4ccncc4)nc(-c4ccc([S+](C)[O-])cc4C)n3C)ccc2c1` (configuration not stated), the inhibition was -0.96%.
Regarding `COc1cc(N2CCN(C(C)C)CC2)ccc1Nc1nc(Nc2ccc(F)cc2C(=O)NC[C@@H](O)CO)c2cc[nH]c2n1`, the inhibition was determined as 26.6%.
`COc1ccc2ncn(-c3cc(O[C@H](C)c4ccccc4Cl)c(C(N)=O)s3)c2c1`: the inhibition is 2.92%.
Take `Fc1ccc(-c2nc3n(c2-c2ccncc2)CCS3)cc1`: the inhibition amounted to 2.11%.
Consider `CN1CCN(CCCNc2nc3ccc(Oc4ccc(NC(=O)Nc5cc(C(F)(F)F)ccc5F)cc4)cc3[nH]2)CC1`, for which the inhibition was determined as 1.22%.
On the same count and under the same terms, under `Fc1ccc(-c2c(-c3ccncc3)nc3n2CCS3)cc1` stands 0.59%; under `NCc1ccc(-n2c(-c3nonc3N)nc3cnccc32)cc1`, 3.81%.
For the compound `CCS(=O)(=O)c1ccc(OC)c(Nc2ncc(-c3ccccc3Cl)o2)c1`, the inhibition was 1.25%.
As for `Fc1ccc(-c2ncn(C3CCNCC3)c2-c2ccnc(Oc3ccc(F)c(F)c3)n2)cc1`, the inhibition turned out to be 3.04%.
The same measure, in the same setting: under `Fc1ccc(-c2ncn(C3CCNCC3)c2-c2ccnc(Oc3ccc(Oc4ccccc4)cc3)n2)cc1` stands 1.91%; under `C[C@@H](Oc1cc(-n2cnc3ccc(OC4CCN(C)CC4)cc32)sc1C(N)=O)c1ccccc1Cl`, 2.49%; under `c1ccc(-c2n[nH]cc2-c2ccnc(-c3ccc(OCCN4CCOCC4)cc3)c2)nc1`, -0.78%.
Turning to `c1ccc(Oc2ccc(Nc3ncc(-c4ccccc4)o3)cc2)cc1`, the inhibition is -1.75%.
The same measure, in the same setting: under `COc1cccc(-n2cnc3c(N/N=C/c4ccncc4)ncnc32)c1` stands 1%.
On to `C[C@@H](Oc1cc(-n2cnc3ccc(OCC4CCN(C)CC4)cc32)sc1C(N)=O)c1ccccc1Cl`, for which the inhibition worked out at 2.3%.
As to `CCN(CC)Cc1ccc(Nc2nccc(-c3cnn4ncccc34)n2)cc1`, the inhibition amounted to 2.45%.
Regarding `Cc1nnc(-c2ccc(C)c(-c3ccc(C(=O)NCc4ccc(Cl)cc4)cc3)c2)o1`, the inhibition turned out to be 1.93%.
For the compound `O=C(Nc1n[nH]c2cc(-c3ccccc3)ccc12)C1CC1`, the inhibition was determined as 2.53%.
Regarding `COc1cc(Nc2ncc3c(C)nc(-c4cccc(Oc5ccccc5)c4)n3n2)cc(OC)c1OC`, the inhibition is 2.99%.
Consider `Clc1ccc(CNc2nccc(-c3cnn4ncccc34)n2)cc1`, for which the inhibition came out at 2.17%.
Turning to `CN(C)c1ccc2c(c1)/C(=C/Nc1ccc(S(N)(=O)=O)cc1)C(=O)N2`, the inhibition came to 0.97%.
As for `CNC(=O)c1cncc(/C=C/c2c(C)cccc2C)c1`, the inhibition came to 2.26%.
Still for that read-out and setting: under `COc1cc(Nc2ncc3c(C)nc(-c4cccc(C(F)(F)F)c4)n3n2)cc(OC)c1OC` stands 1.64%.

One may read the inhibition as the drop in the measured response relative to a control, in per cent.
